Screening results as filed in PubChem.
In the library only some 2.1% were active in any assay of this set; here they are far more common.
B2AR arrestin = qHTS assay of beta-arrestin-biased ligands of beta2-adrenergic receptor; Beta-2 adrenergic receptor (Homo sapiens), P07550; beta-arrestin recruitment to beta2AR, cell-based reporter; Potency, µM (doses to about 46.1 µM), without a hit: at the top dose activation, most hits filed as activators; 330,000 compounds, 0.02% hits;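 note: potency is the fitted concentration of half-maximal effect; 0% = DMSO controls and full agonism = EC100 isoproterenol or metaproterenol; nearly all actives have a fitted effect of over 65% in size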
Target sequence (P07550 whole entry, looked up): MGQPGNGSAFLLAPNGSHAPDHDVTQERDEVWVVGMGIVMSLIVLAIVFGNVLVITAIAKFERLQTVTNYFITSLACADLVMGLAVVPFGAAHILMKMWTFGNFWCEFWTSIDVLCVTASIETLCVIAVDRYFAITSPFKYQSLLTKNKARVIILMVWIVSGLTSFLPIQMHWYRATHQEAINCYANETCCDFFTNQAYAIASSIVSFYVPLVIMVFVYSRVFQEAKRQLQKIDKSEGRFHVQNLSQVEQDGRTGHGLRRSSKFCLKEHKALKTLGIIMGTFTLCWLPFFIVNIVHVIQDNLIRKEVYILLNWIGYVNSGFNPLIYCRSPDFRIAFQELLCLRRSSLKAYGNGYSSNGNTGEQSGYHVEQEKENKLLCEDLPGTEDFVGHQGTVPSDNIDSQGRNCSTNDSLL
uPA generation = qHTS for Inhibitors of Cell Surface uPA Generation. cell surface uPA generation assay, qHTS. Potency, µM (top dose mostly 38.3 µM), inactives show at the highest dose activity change, negative = inhibition, most hits filed as inhibitors. 330,000 compounds, 0.31% hits. AID 540303, 2011; active = well fitted inhibition curve with a large enough effect; inconclusive = small, poorly fitted or top-dose-only effect; inactive = no such curve, though single readings can be large or run the other way; tested in mouse RAW 264.7 cells; note: potency is the fitted concentration of half-maximal effect; % is set by controls: 0 for no effect and ±100 for the full control effect; nearly all actives have a fitted effect of over 55% in size
Mito fusion yeast = qHTS Assay for Small Molecule Inhibitors of Mitochondrial Division or Activators of Mitochondrial Fusion; S. cerevisiae fusion-defective mutant growth rescue, CellTiterGlo 48 h; Potency, µM (top dose mostly 46.1 µM), inactives show top-dose growth rescue (activation), usual class: activators; 320,000 compounds, 0.23% hits; note: potency is the fitted concentration of half-maximal effect; % of control where 0% means no effect; nearly all actives have a fitted effect of over 45% in size
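Yeast fusion mutant, YPEG (non-fermentable carbon), compound, 48 h at 37C non-permissive; CellTiterGlo added, 10 min RT, luminescence read. Rescued growth = division inhibition.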
ClpP mod = qHTS Assay for Activators of ClpP. purified B. subtilis ClpP, FRET peptide cleavage, 20 min. ATP-dependent Clp protease proteolytic subunit (Bacillus subtilis (strain 168)), P80244. AID 651965, 2013. 340,000 compounds, 1.9% hits. Potency, µM (top dose mostly 57.5 µM), inactives show at the top dose activity change, negative = active; active = well fitted falling curve with a large enough effect; inconclusive = small, poorly fitted or top-dose-only effect; inactive = no such curve, though single readings can be large or run the other way; note: potency is the fitted concentration of half-maximal effect; the source files actives as falling curves though it sought activators and does not explain the sign; nearly all actives have a fitted effect of over 65% in size
Target sequence (P80244 whole entry, looked up): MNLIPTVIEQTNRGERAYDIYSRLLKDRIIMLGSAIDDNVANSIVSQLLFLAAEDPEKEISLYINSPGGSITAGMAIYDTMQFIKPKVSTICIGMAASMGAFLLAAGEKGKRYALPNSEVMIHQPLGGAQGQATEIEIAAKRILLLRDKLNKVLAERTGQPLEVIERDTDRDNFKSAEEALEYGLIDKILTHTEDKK
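FRET quenching reversal measured ClpP activation: 10 microg/mL B. subtilis ClpP at pH 8 with the FRET-FV decapeptide, read at 430 nm after 320 nm excitation. The 20-min minus 0-min signal was scaled between DMSO/no-enzyme wells and ADEP (5.8 microM final).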
p53 reactivator = qHTS assay for re-activators of p53 using a Luc reporter; Potency, µM (series often up to 92.2 µM), for inactives: top-dose activity change, positive = activation, hits mostly activators; H1299 p53-A138V BP100-luciferase reporter, luminescence, 24 h; AID 504706, 2011; 320,000 compounds, 0.063% hits; note: potency is the fitted concentration of half-maximal effect; % of control where 0% means no effect; nearly all actives have a fitted effect of over 45% in size
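p53-null H1299 cells stably carrying temperature-sensitive p53-A138V and a BP100-luciferase reporter were pinned with compounds (4-point, 1:5 series) and held 24 hrs at 37 deg C. Luminescence was read 10 min after detection reagent.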
Giardia kill = Small Molecules that selectively kill Giardia lamblia: qHTS; Giardia lamblia trophozoite viability; activity change, % at 7.66 µM, hits read low; 340,000 compounds, 0.15% hits; AID 540267, 2011; in the data active = activity change below about -80%; inconclusive = between about -30% and that limit;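 note: parasites exposed to compound for two days anaerobically before the ATP read; % is set by controls: 0 for no effect and ±100 for the full control effect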
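ATP-content bioluminescence gauges trophozoite survival. Cells (100/well) receive compound and incubate anaerobically for 48 hrs at 37 deg C; detection reagent follows for 15-30 min at room temperature.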
Active calls of the source: *; ? = inconclusive; . = no result given; ! = not active in a repeat. Unless noted, calls come from the whole dose curve; as a rule, active = well fitted curve in the direction sought with a large enough effect; inconclusive = small, poorly fitted or top-dose-only effect, or another doubt; inactive = no such curve, though single readings can be large; an effect the other way counts as inactive or inconclusive.

SMILES	B2AR arrestin	uPA generation	Mito fusion yeast	ClpP mod	p53 reactivator	Giardia kill
CCCN1CCN(c2ncc3c(n2)CCN(Cc2ccc(OC)c(OC)c2OC)C3)CC1	.	.	.	-3%	.	.
CN(c1ccccc1)c1ccc(/C=N/NC(=O)CC#N)cc1	1.3µM*	0%	1%	?	-6%	2
CCOC(=O)C1CCN(c2ncnc3c2oc2ccccc23)CC1	0%	-11%	-7%	-2%	?	6
O=C(CC1(c2ccc(Cl)cc2)C2CC3CC(C2)CC1C3)NCCO (configuration not stated)	0%	-2%	-6%	13µM*	-1%	8
Cc1[nH]n(-c2ccc(Br)cc2)c(=O)c1/C=N/NC(=O)c1ccccc1	0%	6.3µM*	0%	1%	-13%	1
O=C(COC(=O)Cn1cnc2ccccc21)Nc1cc2c(cc1Cl)C(=O)c1ccccc1C2=O	0%	5µM*	4%	2%	14%	-29
COc1ccc2c(c1)c1ncn(CCN3CCCCC3)c(=O)c1n2C	?	.	-3%	16µM*	-1%	9
Cc1ccccc1C(=O)Nc1cccc(C(=O)OCc2cc(=O)n3c(C)csc3n2)c1	.	.	.	-5%	.	.
Cc1ccc(-n2nc(CO)c(C(=O)NCc3cccs3)n2)cc1C	.	.	.	28µM*	.	.
COC1(OC)C(/C=C/c2ccc(C)cc2)C(C#N)(C#N)C1(OC)OC (configuration not stated)	.	-13%	.	32µM*	.	-3
COC(=O)c1nc(N2CCN(S(=O)(=O)c3ccc(C)cc3)CC2)c2ccccc2n1	.	.	.	-6%	.	?
Cc1ccc(-c2cc3nn(-c4ccccc4)c(N)c3c(=O)o2)cc1	0%	-5%	6%	32µM*	7%	10
COc1cc(-c2noc(-c3ccc(N(C)C)c([N+](=O)[O-])c3)n2)cc(OC)c1OC	.	.	.	1%	.	.
O=C(CC1NCCNC1=O)Nc1ccc(F)c(Cl)c1 (configuration not stated)	.	.	.	1%	.	.
COc1ccc(OCc2ccc(-c3nc(C#N)c(N4CCC(C(N)=O)CC4)o3)o2)cc1	.	.	.	35µM*	.	.
Nc1c(-c2ccc(F)c(F)c2)nc2ncccn12	.	.	.	-2%	.	.
Cc1ccccc1Cc1c(C)nc2nc(SCC(=O)NCc3ccco3)nn2c1C	0%	-4%	2%	0%	?	-1
CCOC(=O)c1[nH]c2cc(OC)c(OC)cc2c1NC(=O)C(C)N1CCN(Cc2ccccc2)CC1 (configuration not stated)	0%	-9%	0%	32µM*	-8%	-4
Cc1oc2c(CN3CCOCC3)c(O)ccc2c(=O)c1-c1ccc(Cl)cc1	0%	6%	-1%	4%	0%	-28
CNC(=O)c1c(NC(=O)CS(=O)(=O)c2ccccc2)sc(C)c1C	0%	-11%	1%	-2%	-4%	11
CCc1nnc(NC(=O)C2CCN(c3nccc(C)n3)CC2)s1	0%	.	-6%	32µM*	-3%	-9
COC(=O)c1sccc1-c1ccc(C(=O)Nc2ccccc2)o1	0%	-5%	5%	-5%	11%	8
COC(=O)c1c(/N=C/N(C)C)sc2c1CCN(c1ncc(C(F)(F)F)cc1Cl)C2	?	3%	10µM*	-10%	28%	10
Cc1ccc(S(=O)(=O)/N=C(/c2ccc(F)cc2)N2CCCC2)cc1	-1%	-2%	-1%	1%	2%	23
CCCOc1ccc(C(=O)Nc2ccc(Cl)c(-c3nc4ncccc4o3)c2)cc1	.	.	.	-13%	.	.
SMILES	B2AR arrestin	uPA generation	Mito fusion yeast	ClpP mod	p53 reactivator	Giardia kill
CC(C)NC(=O)C1C(c2ccc(C(F)(F)F)cc2)=Nc2ccccc2N1C(=O)c1cc2ccccc2[nH]1 (configuration not stated)	.	.	.	-2%	.	.
CC(C)c1ccc(OC(=O)c2cc(-c3ccc4c(c3)OCCO4)on2)cc1	.	.	.	-25%	.	.
CC1CC(C(F)(F)F)n2nc(C(=O)O)cc2N1 (configuration not stated)	0%	3%	0%	1%	0%	-5
O=c1ccc(/C=C/c2ccccc2)nn1Cc1ccccc1Cl	0%	9%	27%	?	-1%	17
COc1ccc(NC(=O)N2CCc3c([nH]c4ccc(OC)cc34)C2c2ccc(OC)cc2)cc1 (configuration not stated)	.	.	.	-6%	.	.
c1ccc(N2CC3COc4ccccc4C3=N2)cc1 (configuration not stated)	.	1%	.	25µM*	.	-8
COc1ccccc1C(NC(=O)CC(C)C)c1c(O)ccc2ccccc12 (configuration not stated)	0%	11%	2%	35µM*	?	0
CCCCNC(=O)Cc1c(O)c2ccccc2[nH]c1=O	0%	-2%	2%	20µM*	1%	2
Cc1ccccc1NC(=O)Cn1c(=O)n(Cc2ccco2)c(=O)c2cccnc21	.	.	.	-3%	.	.
CN(C)c1ccc(-c2nnn(Cc3ccccc3Br)n2)cc1	0%	4%	6%	28µM*	10%	-14
CCCC(=O)c1c[nH]c(C(=O)NCCCN2CCOCC2)c1	0%	-8%	-1%	25µM*	-3%	-7
Cc1ccc(S(=O)(=O)c2nnn3c2nc(NCc2ccccc2)c2sccc23)cc1	.	.	.	20µM*	.	.
Cc1c(/C=N/Nc2nc3ccccc3[nH]2)c2ccccc2n1C	0%	-7%	9%	0%	-5%	8
CCn1nnc(NC(=S)NC(=O)c2ccc(-c3cccc(Cl)c3)o2)n1	18µM*	-4%	9%	.	0%	-6
CC1(C)Cc2c(cnn2-c2ccccc2)C(=O)/C1=N\NC(=O)c1ccccc1N	0%	-4%	5%	1%	8%	7
CCN(CC)c1ccc(SS(=O)(=O)O)cc1	0%	-3%	4%	14µM*!	?	-10
O=S1(=O)N[C@@H](CC2CCCCC2)COc2cc(Br)ccc21	0%	1.6µM*	.	-4%	6%	-16
Cn1cc(C2NC(=O)c3ccccc3N2)c2ccccc21 (configuration not stated)	.	-15%	.	28µM*	.	-9
COc1cccc(Cn2c(=O)n(-c3cccc(Cl)c3C)c(=O)c3c4c(sc32)CN(C(C)=O)CC4)c1	.	.	.	-2%	.	.
c1ccc(-c2nc3ccccc3o2)nc1	0%	0%	0%	13µM*	28%	-6
Cc1ccc(NS(=O)(=O)c2cccs2)nc1	1%	-3%	4%	4%	-8%	-4
COc1ccc(CNc2ncnc3c2c(-c2ccccc2)cn3-c2ccccc2)cc1	.	.	.	25µM*	.	.
Cc1ccc(C)c(NC(=S)c2ccccn2)c1	11µM*	-4%	-7%	1%	?	0
